Over roughly 68,000 sequences, “fluorescence intensity (a.u.)” has its median near 9,100; the highest 2% begin near 16,000. Shown is part of a subset that was picked to be rich in the highest values.
target: OsWRKY34 (Oryza sativa, UniProt Q0JBA9 1-250); experiment: protein-binding microarray (RPBM); PBS, 2% BSA, 51.3 ng/ul salmon testes DNA, 50 uM zinc acetate, 200 nM TF, 25 C, 1 h; high values mean tight binding; conditions: protein: recombinant; tags: N-terminal polyhistidine and DsRed monomer fusion (pET32a); label: CyDye5-dUTP incorporated in the synthesized complementary strand; 3' TTTTT single-stranded linker to array surface; dsDNA, one strand shown
How it was run: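 Transcription factors were made in E. coli BL21-CodonPlus as N-terminal fusions to a polyhistidine tag and DsRed, then purified on Ni–NTA. After primer extension with Cy5-dUTP and blocking with 2% BSA, a custom Agilent array was exposed for 1 h at 25 °C to 200 nM protein in PBS, 2% BSA, salmon testes DNA and 50 µM zinc acetate. Washed arrays were scanned on an Axon 4000B, and the binding signal is per-feature fluorescence intensity in arbitrary units.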

Chain of OsWRKY34 (Q0JBA9 entry or part of it): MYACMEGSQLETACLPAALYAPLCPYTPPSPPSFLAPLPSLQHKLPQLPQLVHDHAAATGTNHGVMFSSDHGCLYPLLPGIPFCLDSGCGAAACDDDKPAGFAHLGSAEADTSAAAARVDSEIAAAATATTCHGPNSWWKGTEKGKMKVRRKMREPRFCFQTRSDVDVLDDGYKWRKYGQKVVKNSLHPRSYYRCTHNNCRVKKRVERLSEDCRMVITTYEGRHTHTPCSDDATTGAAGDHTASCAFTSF

| Sequence | binding signal |
| --- | --- |
| ATAAACATAAACTTCCAACATTTCCGTCACATCATTCTAACGGAGTCACCTAGTGCAG | 8970 fluorescence intensity (a.u.) |
| ATATATATATATATATATATATATATATATATGCAGCATGCGGAGTCACCTAGTGCAG | 13100 fluorescence intensity (a.u.) |
| GTGGTGGCGGTGGAGGTGGAGGTGGAGGCGCCGTGGTGCGCGGAGTCACCTAGTGCAG | 12600 fluorescence intensity (a.u.) |
| GTTCTTCGTTAATACGGTGCTTTCATTATTTTGTTTTCCCCGGAGTCACCTAGTGCAG | 16600 fluorescence intensity (a.u.) |
| TTGAACCCTGCTCTCAGCTGAGCACCATGCAATAACTGTCCGGAGTCACCTAGTGCAG | 8270 fluorescence intensity (a.u.) |
| CAATTTGGCATTTGGCATTTGCTAGTCTATAGTAGCAAATCGGAGTCACCTAGTGCAG | 8130 fluorescence intensity (a.u.) |
| GCTCTAACACACCTTCATCATGCATGCATATGTGCTATTTCGGAGTCACCTAGTGCAG | 8080 fluorescence intensity (a.u.) |
| AGGTGGTGGTGGAGGTGGAGGTGGCGGTGGAGGTGGAGGGCGGAGTCACCTAGTGCAG | 38600 fluorescence intensity (a.u.) |
| CAAATGGCCCACCTGTCCTAGCTTGGCCCGGCCCGGGCACCGGAGTCACCTAGTGCAG | 8680 fluorescence intensity (a.u.) |
| ACACCGCTGACTTTTTAAAACATGTTTTACCGTTCGTCTTCGGAGTCACCTAGTGCAG | 13600 fluorescence intensity (a.u.) |
| TGACTCTATTTTTTCCTTCGGTCTGCTGTCTGCACTCTGGCGGAGTCACCTAGTGCAG | 11300 fluorescence intensity (a.u.) |
| TTGGATTGCAGTGGGGCGGACGGCGGTGGGCGGGGCTTCTCGGAGTCACCTAGTGCAG | 27600 fluorescence intensity (a.u.) |
| GAAAATCTGTGGGAGGGGAGGGGAGGGGACGAGGGGACAGCGGAGTCACCTAGTGCAG | 19000 fluorescence intensity (a.u.) |
| TCCCAACCACACCCACCCACCCGCCCAATCCATCCACCAACGGAGTCACCTAGTGCAG | 8860 fluorescence intensity (a.u.) |
| TATTTTCCGGATCGAATTGCCACGTAAGGGCCACATCAGTCGGAGTCACCTAGTGCAG | 8510 fluorescence intensity (a.u.) |
| CTGCTGCAGTTGAGCTGTACTGTTTTGGTGGGTTGGTTTTCGGAGTCACCTAGTGCAG | 13900 fluorescence intensity (a.u.) |
| GAGGGAGGGAGGGAGGGAGACCGCGAGTGTGAGTGACTGCCGGAGTCACCTAGTGCAG | 10200 fluorescence intensity (a.u.) |
| GCGCTACGGACGGAAGAGACGGAGTGGCACGGAATAAAGACGGAGTCACCTAGTGCAG | 61600 fluorescence intensity (a.u.) |
| TATATATATATATATATATATATATATATATATGGAGTATCGGAGTCACCTAGTGCAG | 24600 fluorescence intensity (a.u.) |
| TTTCAAAATATTTGACACCGTTGACTTTTTAACACATGTTCGGAGTCACCTAGTGCAG | 17900 fluorescence intensity (a.u.) |
| CTTCTTCCATCCAACCCATTGCATGGTGTATTTTCCATATCGGAGTCACCTAGTGCAG | 8320 fluorescence intensity (a.u.) |

| Sequence | binding signal |
| --- | --- |
| TACTATACCACTTACTACTAAGTATTCTGCGCACAAACAGCGGAGTCACCTAGTGCAG | 10800 fluorescence intensity (a.u.) |
| ACCTTCACTATTTTTTTTGATTTTTTTCTTTTTTTTTTAACGGAGTCACCTAGTGCAG | 12200 fluorescence intensity (a.u.) |
| GGCCGGGGAGGGAGGGGCGCCGTCGTCCTGCTGCATCCTGCGGAGTCACCTAGTGCAG | 20700 fluorescence intensity (a.u.) |
| CTCATCTCACCCGTCACTACTGCACTGCGCACCATTGCCGCGGAGTCACCTAGTGCAG | 8540 fluorescence intensity (a.u.) |
| GTGAAGTGTGGTTTAAAAATGGTTGCCTGGTCACTTTATCCGGAGTCACCTAGTGCAG | 9020 fluorescence intensity (a.u.) |
| TGTGGATGGCGGGGCGAGGCGGAATGGGGCGAATGCGGCGCGGAGTCACCTAGTGCAG | 8240 fluorescence intensity (a.u.) |
| GTTGGGCTTCCTTATTGGGTTGGGCTACCTGTCTGATTTTCGGAGTCACCTAGTGCAG | 16600 fluorescence intensity (a.u.) |
| CGTCCGGCCGCGAAACCGAGCCTTCTGACCACCGCCGAAACGGAGTCACCTAGTGCAG | 8050 fluorescence intensity (a.u.) |
| AACCCTCGCTTTCTTTGATAATCATTCCTAACTGCCTGGTCGGAGTCACCTAGTGCAG | 8170 fluorescence intensity (a.u.) |
| ATGTGTGACTTGTCTTTTTAATTTTTTTTTTAATTTTTTTCGGAGTCACCTAGTGCAG | 9610 fluorescence intensity (a.u.) |
| CTCTTGAACGTTGTCGCCCGCCGTTTCCCGCCGCTGTCTCCGGAGTCACCTAGTGCAG | 18200 fluorescence intensity (a.u.) |
| GGGATTTCATATATCTGGTTTTGCGGTTGGGGACGATTTTCGGAGTCACCTAGTGCAG | 12300 fluorescence intensity (a.u.) |
| TTGTTCTTTTTGGTCTGGTTTTTTTGTGGTTTCTTGATTGCGGAGTCACCTAGTGCAG | 9010 fluorescence intensity (a.u.) |
| GCTGCACAGCTAGTCAACACAAGCTAGTCAAACCGTTGACCGGAGTCACCTAGTGCAG | 19200 fluorescence intensity (a.u.) |
| ATATTTGACCGTTTGTCTTTTTCAAAAACTTTTGTGAAATCGGAGTCACCTAGTGCAG | 9920 fluorescence intensity (a.u.) |
| AATCATCACATCATCACCGTCATCTTCTCTAGCATAGCAACGGAGTCACCTAGTGCAG | 8050 fluorescence intensity (a.u.) |
| TTTTTTACCATGGGTCTTGCATTGAATTTTTCTTTTTTTTCGGAGTCACCTAGTGCAG | 9890 fluorescence intensity (a.u.) |
| TCAAACGATGCCATTCACCACGTGCCACTTTATATCAAACCGGAGTCACCTAGTGCAG | 11700 fluorescence intensity (a.u.) |
| TTTTAATCTCATTTTTTTTAACGGTTTTGCTATAATTTTTCGGAGTCACCTAGTGCAG | 8850 fluorescence intensity (a.u.) |
| TTTTTAGGGTGTGGGTATTAGTTGGAAAATACAATAAATGCGGAGTCACCTAGTGCAG | 9530 fluorescence intensity (a.u.) |
| AGTGCTGGAGGAGGGAGGCGGGGAGGGGAGCCATCAGCCACGGAGTCACCTAGTGCAG | 17300 fluorescence intensity (a.u.) |

| Sequence | binding signal |
| --- | --- |
| ATTGATATCAAACCGTTTCTTTTGTCATATTCGTCATTTCCGGAGTCACCTAGTGCAG | 17700 fluorescence intensity (a.u.) |
| TTCTTTTTCGTTTTCTTCTCATTCTTCTTTTTTTTCCTTTCGGAGTCACCTAGTGCAG | 14300 fluorescence intensity (a.u.) |
| CCACGATCACATTCACCTCCCATCCCACGACGTTGCTCTCCGGAGTCACCTAGTGCAG | 8850 fluorescence intensity (a.u.) |
| AGTAAAGTCCATCACCGGTCCCTAAACTTGTACCGCTATGCGGAGTCACCTAGTGCAG | 8810 fluorescence intensity (a.u.) |
| GGTTTTGTGATTTTGACACCCATTCAGGTTCGTTGTTTTTCGGAGTCACCTAGTGCAG | 11900 fluorescence intensity (a.u.) |
| GAGCTTATAGGGTGGGTTGTGTCCATGGAGTAACTATTATCGGAGTCACCTAGTGCAG | 18600 fluorescence intensity (a.u.) |
| GCAATTTGCCTCTTTGTTCCTCATAGTCCAGACACAATTCCGGAGTCACCTAGTGCAG | 9840 fluorescence intensity (a.u.) |
| CTTTTTAGCATATGTTTGACCGTTTGTCTTATTTAAAATACGGAGTCACCTAGTGCAG | 9700 fluorescence intensity (a.u.) |
| TCTCACTCTCGAGCCATCGTCTTCAGCTCGCTCATTACTGCGGAGTCACCTAGTGCAG | 9030 fluorescence intensity (a.u.) |
| ACTGTTCGTCTTATTTAAAATTTTTTAAATATTATTTATACGGAGTCACCTAGTGCAG | 12300 fluorescence intensity (a.u.) |
| TTTATTCTCTGTTCCTCTTTTTTTCATATTCGTTTTTCACCGGAGTCACCTAGTGCAG | 13200 fluorescence intensity (a.u.) |
| CATCTTCGCAGCAACTCAGTCATCAGCCCATAGCCATTTACGGAGTCACCTAGTGCAG | 8950 fluorescence intensity (a.u.) |
| GCGGCGGCGGGGCGGCGTCGGGGAGGGAGGAGGAGCAGTGCGGAGTCACCTAGTGCAG | 10700 fluorescence intensity (a.u.) |
| GTGGTGGTGGTGTGTGAGCTCGGGGCTTGGGGTTTTGCGGCGGAGTCACCTAGTGCAG | 13300 fluorescence intensity (a.u.) |
| GTTCATTTTCATGTTATTTTTCATGTAACTACATTATTATCGGAGTCACCTAGTGCAG | 8990 fluorescence intensity (a.u.) |
| GACGCCGTTAACTTTTTCTCACATGTTTAACCATTCGTCTCGGAGTCACCTAGTGCAG | 12700 fluorescence intensity (a.u.) |
| CGTTGACTCCATCTCTTTAACATATTTTAGGAGCATGCTTCGGAGTCACCTAGTGCAG | 8610 fluorescence intensity (a.u.) |
| ATCCCAAACACTCTCGCCTCGTCTCCTCTCACACCACACGCGGAGTCACCTAGTGCAG | 10500 fluorescence intensity (a.u.) |
| TACATCCCTTGCCATCTCCATCGCCGGCTTCCTCGCCATTCGGAGTCACCTAGTGCAG | 17100 fluorescence intensity (a.u.) |

Source: paper PMC7819943, “Rice protein-binding microarrays: a tool to detect cis-acting elements near promoter regions in rice”
